TrxR1 inh = qHTS Assay for Inhibitors of Mammalian Selenoprotein Thioredoxin Reductase 1 (TrxR1): qHTS; Thioredoxin reductase 1, cytoplasmic (Rattus norvegicus), O89049; hit rate 1% among 390,000; Potency, µM (titrated, usually from 114 µM), for inactives: at the top dose activity change, negative = inhibition, most hits filed as inhibitors; recombinant rTrxR1, NADPH fluorescence consumption, selenite substrate; further: nearly all actives have a fitted effect of over 65% in size
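Rat TrxR1 (90 nM in the dispensed reagent) was pre-reduced with 400 uM NADPH for 5 min at room temperature, then incubated with compound for 15 min. After 400 uM selenite was added, NADPH fluorescence (Ex 340/Em 450 nm) was followed for 8 min.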
NPSR antagonist = qHTS Assay for Antagonists of the Neuropeptide S Receptor: cAMP Signal Transduction | Q6W5P4 | CHO-NPSR cells, cAMP TR-FRET, antagonist mode | Potency, µM (doses to about 38.3 µM), inactives show top-dose activity change, negative = inhibition, hits mostly inhibitors | hit rate 1% among 220,000; further: nearly all actives have a fitted effect of over 50% in size
Target sequence (Q6W5P4 whole entry, looked up): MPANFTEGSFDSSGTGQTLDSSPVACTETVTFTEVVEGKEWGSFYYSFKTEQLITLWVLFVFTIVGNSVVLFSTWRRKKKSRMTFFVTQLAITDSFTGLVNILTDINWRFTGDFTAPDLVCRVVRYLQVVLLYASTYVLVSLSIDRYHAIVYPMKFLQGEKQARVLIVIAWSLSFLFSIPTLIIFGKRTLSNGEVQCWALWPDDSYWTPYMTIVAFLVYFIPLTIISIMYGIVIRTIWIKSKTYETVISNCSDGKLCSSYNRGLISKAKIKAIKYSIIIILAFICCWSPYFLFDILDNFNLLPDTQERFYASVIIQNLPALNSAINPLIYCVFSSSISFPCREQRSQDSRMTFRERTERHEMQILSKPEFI
GALK inhibitor = qHTS Assay for Inhibitors of Human Galactokinase (GALK); P51570; Potency, µM (top dose mostly 57.5 µM), inactives show at the highest dose activity change, negative = inhibition, usual class: inhibitors; hit rate 0.007% among 270,000; Purified GALK, Kinase-Glo residual ATP luminescence
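Kinase-Glo Plus luminescence measured ATP left after a 1 h room-temperature reaction. The reaction used 5 nM GALK, 100 uM galactose and 35 uM ATP at pH 8.0 (20 mM HEPES, 5 mM MgCl2, 60 mM NaCl, 1 mM DTT, 0.01% BSA).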
TrxR1 substrate = qHTS Assay for Substrates of Mammalian Selenoprotein Thioredoxin Reductase 1 (TrxR1): qHTS | Thioredoxin reductase 1, cytoplasmic (Rattus norvegicus), O89049 | purified TrxR1 substrate turnover, NADPH consumption readout | Potency, µM (titrated, usually from 114 µM), for inactives: at the top dose activity change, negative = substrate turnover | hit rate 0.01% among 390,000 | AID 588456, 2011; further: nearly all actives have a fitted effect of over 50% in size
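Rat TrxR1, dispensed at 90 nM, was prereduced with 400 uM NADPH (final) for 5 min at ~22 deg C, then incubated with compound 15 min before 400 uM selenite. A first-read NADPH fluorescence drop versus no-compound background flagged substrates.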
* hit, by the source's call; ? = inconclusive; / = not tested or not shown; ! = a repeat was not active; [ ] = remark or other dose. Hits are enriched below; roughly 1.2% of the tested compounds scored in any of these assays. The call rests on the fitted dose curve; in most records, active means well fitted curve in the direction sought with a large enough effect; inconclusive means small, poorly fitted or top-dose-only effect, or another doubt; inactive means no such curve, though single readings can be large; an effect the other way counts as inactive or inconclusive. On the % scale 0 is the no-effect control and ±100 the full control effect; potency means the concentration at half of the fitted maximal effect.

SMILES	TrxR1 inh	NPSR antagonist	GALK inhibitor	TrxR1 substrate
COc1ccc(Oc2nnc(-c3ccc(C)cc3)c3ccccc23)cc1	31%	6%[46.1 µM]	1%	8%
O=C(/C=C/c1ccccc1)CCN1CCCCC1	?	/	/	-5%[57.1 µM]
CCc1nnc(NS(=O)(=O)c2ccc(NC(=S)NC(=O)c3ccc(F)cc3)cc2)s1	18µM*	-33%	-3%	-3%
O=C(N/N=C/c1ccc([N+](=O)[O-])o1)c1sc2ccccc2c1Cl	79µM*	-57%	-8%	5%
CCOC(=O)[C@H]1[C@H]2COc3ccc(C)cc3[C@@H]2N2C(=O)CN(Cc3ccco3)C(=O)[C@@]12C	56µM*	/	/	3%
CC(C)(C)c1ccc(S(=O)(=O)/C=C/C#N)cc1	2.1µM*!	20µM*	/	5%[57.1 µM]
CCCSc1oc(-c2cccs2)nc1S(=O)(=O)c1ccc(C)cc1	14%	/	/	18%
O=C1c2cccc3cccc(c23)C(=O)N1c1nccs1	4%	-2%[46.1 µM]	5%	4%
COc1ccc(NC(=O)c2nc(S(=O)(=O)Cc3ccc(C)cc3)ncc2Cl)cc1	2.5µM*	/	/	6%
Cc1cc(/C=N/Nc2ccc([N+](=O)[O-])cn2)c(C)n1-c1ccccc1	-19%	-14%[46.1 µM]	4%	-6%
CCOc1cccc2sc(NC(=O)c3ccc(S(=O)(=O)N4CCCc5ccccc54)cc3)nc12	28%[57.1 µM]	/	/	2%[57.1 µM]
CCCN(CCC)C1CC(=O)N(Cc2ccccc2)C1=O (stereo unspecified)	20µM*	-10%[46.1 µM]	4%	7%
Cc1ccccc1CN1CCNC(=O)C1CC(=O)O (stereo unspecified)	71µM*	-3%[46.1 µM]	1%	5%
O=C1CC(N2CCN(c3ccccn3)CC2)C(=O)N1CC(c1ccccc1)c1ccccc1 (stereo unspecified)	25µM*	-9%	-2%	-6%
CN(C)c1oc(-c2ccc(Cl)cc2)nc1S(=O)(=O)c1ccccc1	35µM*	-21%	2%	1%
Cc1cnc2ccccc2c1/C=C/c1ccc(N)cc1	?	/	/	-7%
O=C1CC(c2ccccc2)Sc2nc3ccccc3n21 (stereo unspecified)	27%[57.1 µM]	-3%	11%	-14%[57.1 µM]
Cc1ccccc1NC(=O)Cc1nc(COC(=O)c2ccc(S(C)(=O)=O)c([N+](=O)[O-])c2)cs1	3.2µM*	/	/	-3%
O=C(OCc1ccco1)c1ccc(S(=O)(=O)N2CCCCC2)cc1	18µM*	-23%[46.1 µM]	-1%	2%[57.1 µM]
O=C1C(Cl)=C(N2CCC(C(=O)O)CC2)C(=O)c2ccccc21	1.1µM*	-6%[7.67 µM]	?	-1%
CS(=O)(=O)c1ncc(Cl)c(C(=O)N(Cc2ccc(Cl)cc2)Cc2ccco2)n1	0.71µM*	/	/	12%
Cc1ccc2nc(-c3ccc(C)o3)c(Nc3ccccc3)n2c1	18µM*	/	/	24%
Cc1ccc(-c2csc3nc(C)n(-n4c(C)ccc4C)c(=O)c23)o1	18µM*	-15%[46.1 µM]	-1%	-3%
O=C(COC(=O)Cc1cccc(C(F)(F)F)c1)NCc1ccco1	35µM*	/	/	-5%
CC(C)(C)c1ccc(-n2ncc3c2CCCC3NC(=O)C2(C(N)=O)CC2)cc1 (stereo unspecified)	30%[57.1 µM]	/	1%	-8%[57.1 µM]
SMILES	TrxR1 inh	NPSR antagonist	GALK inhibitor	TrxR1 substrate
O=C(CSc1ccc(C(F)(F)F)cn1)Nc1ccccc1	?	-9%	-4%	-8%[57.1 µM]
CC(C)N1C(=O)CC(Nc2cccc3cccc(N)c23)C1=O (stereo unspecified)	-54%	-10%	7%	-2%[57.1 µM]
CN1CCN(C2=C(Cl)C(=O)c3ccccc3C2=O)CC1	?	/	/	-4%[57.1 µM]
Cc1ccc(OCc2nc3ccccc3n2Cc2ccccc2Cl)cc1	8%	/	/	5%
COC(=O)c1ccc(CN2C(=O)NC(Cc3c[nH]c4ccccc34)C2=O)cc1 (stereo unspecified)	10%[57.1 µM]	/	-2%	10%[57.1 µM]
O=[N+]([O-])c1ccc(O/N=[N+](\[O-])N2CCN(c3ncccn3)CC2)c([N+](=O)[O-])c1	14µM*	/	/	10%[0.457 µM]
O=C1c2ccccc2C(=O)N1CCCCN(C(=O)c1ccco1)c1ccc(Cl)cc1	-1%	-28%[46.1 µM]	3%	0%
CC1CCCCN1C(=O)c1cnn2c1NC(=C1CC1)C=C2C(F)F (stereo unspecified)	-11%	/	/	-2%
CC(C)(C)c1ccc(NS(=O)(=O)c2ccc(N)cc2)cc1	7%	25%	-1%	-7%
CCCn1c(CCCNC(=O)c2ccccc2OC)nc2ccccc21	17%	/	/	12%[2.29 µM]
O=[N+]([O-])c1ccc(Sc2ccccn2)nc1	-1%	-49%	-1%	-5%
O=C(O)CC1=C(O)C(=O)N(c2ccccc2)C1c1ccccc1 (stereo unspecified)	45µM*	6%[46.1 µM]	0%	-8%
O=[N+]([O-])c1ccc(C=C2c3ccccc3-c3ccccc32)cc1	5%	/	/	4%
CSCCC(NS(=O)(=O)c1ccc2c(c1)oc(=O)n2C)C(=O)N1CCN(c2cccc(Cl)c2)CC1 (stereo unspecified)	25%[57.1 µM]	/	/	-2%[57.1 µM]
COc1ccc(CN(Cc2ccccc2)C(=O)COC(C)=O)cc1COc1ccc(NC(C)=O)cc1	6%	/	/	-2%
O=c1cc(-c2ccccc2)oc2ccccc12	6%	/	/	5%
COc1ccc(NC(=S)NC(=O)c2ccc3c(c2)OCCO3)cc1	3.5µM*	/	/	-13%
CC(=O)Oc1ccc(N2C(=O)C3C4C=CC(CO)(O4)C3C2=O)cc1 (stereo unspecified)	3.2µM*	-12%[46.1 µM]	2%	9%[57.1 µM]
Cc1ccc(S(=O)(=O)N2CCCCC2)cc1NS(=O)(=O)c1ccc(Cl)c(C(=O)O)c1	2%	/	/	1%
COC(=O)c1sc(N)c(C(=O)OC)c1COC(=O)c1c(C)noc1C	21%	?	8%	3%
CCCCOc1ccc(C(O)(CCN2CCOCC2)c2ccccc2)cc1 (stereo unspecified)	40µM*	/	-1%	-5%
OCC(O)C[n+]1cccc(Br)c1 (stereo unspecified)	-13%	/	/	-1%
CC(/C=N/NC(=O)Cc1cccn1C)=C\c1ccccc1	50µM*	-5%	1%	-7%
CC(=O)Nc1ccc(NC(=O)c2ncoc2-c2ccco2)cc1	-2%[57.1 µM]	/	/	-4%[57.1 µM]
COc1ccc(N(C(=O)CCl)C(C(=O)NCCc2ccccc2)c2cccs2)cc1 (stereo unspecified)	11µM*	?	1%	1%
COC(=O)CSc1nc(N)c2c3c(sc2n1)CCCC3	4%[57.1 µM]	-10%[46.1 µM]	1%	12%[57.1 µM]
O=C(c1nc(-c2ccc(Cl)cc2)n2c1CCCCC2)N1CCN(c2ccc(F)cc2)CC1	7%	/	/	-5%
Nc1cccc2c1C(=O)N(C(=O)/C=C/c1cccc(F)c1)C2=O	28µM*	-5%	1%	2%
COc1cc2nc(CCNCc3ccccc3)nc(NC3CCN(C)CC3)c2cc1OC	?	/	/	-4%
Cc1cccc(-n2nnnc2S(C)(=O)=O)c1	1.8µM*	/	/	-6%[57.1 µM]

Screens (PubChem)
